Measurements from PubChem BioAssay AID588342 (National Center for Advancing Translational Sciences (NCATS), 2011).
Screen size: about 360,000 compounds; about 25,000 (6.9%) were called active. About 9% were inconclusive and are not listed. Calls come from the whole dose curve; as a rule, active = well fitted inhibition curve with a large enough effect; inconclusive = small, poorly fitted or top-dose-only effect; inactive = flat fitted curve, though single readings scatter. The sample as a whole holds a higher share of actives than the screen did.

Biological target: Luciferin 4-monooxygenase (Photinus pyralis) (UniProt P08659)
Sequence (P08659 whole entry, looked up): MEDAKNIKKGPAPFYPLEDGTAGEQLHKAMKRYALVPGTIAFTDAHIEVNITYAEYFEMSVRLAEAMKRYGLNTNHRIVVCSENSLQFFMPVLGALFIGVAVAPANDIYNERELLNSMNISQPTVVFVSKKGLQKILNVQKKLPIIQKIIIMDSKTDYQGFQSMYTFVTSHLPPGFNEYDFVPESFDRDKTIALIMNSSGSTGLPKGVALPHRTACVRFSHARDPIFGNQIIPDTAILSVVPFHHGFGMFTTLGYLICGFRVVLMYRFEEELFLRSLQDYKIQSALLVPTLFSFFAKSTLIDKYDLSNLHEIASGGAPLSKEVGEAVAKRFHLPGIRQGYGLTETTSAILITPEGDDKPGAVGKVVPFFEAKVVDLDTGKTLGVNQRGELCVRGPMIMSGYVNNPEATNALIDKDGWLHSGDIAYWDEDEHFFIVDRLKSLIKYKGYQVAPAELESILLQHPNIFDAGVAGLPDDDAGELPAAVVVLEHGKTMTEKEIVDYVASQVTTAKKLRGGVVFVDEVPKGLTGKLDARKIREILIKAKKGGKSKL
Test: qHTS profiling assay for firefly luciferase inhibitor/activator using purifed enzyme and Km concentrations of substrates (counterscreen for miR-21 project); note: nearly all actives have a fitted effect of over 55% in size;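 for activity change, negative = inhibition: plate controls were vehicle for no effect and reference inhibitor for full effect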
Conditions: purified FLuc, luminescence inhibition; series mostly up to 57.5 µM; activity change, negative = inhibition: at the top concentration
Method in brief: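 Purified P. pyralis luciferase (10nM final) with 10uM D-luciferin and 10uM ATP (Km levels) in 50mM Tris acetate pH 7.5, 10mM Mg acetate, 0.01% Tween-20, 0.05% BSA; qHTS 6-point titration, ~60 µM downward; luminescence read.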
Potency is the fitted concentration of half-maximal effect.

Row | Structure (SMILES) | activity change, negative = inhibition | Potency
1 | Cc1ccc(C(=O)Cc2nnc(C)s2)cc1 |  | 9.53 µM (active)
2 | Cc1cc(OCC(=O)N(C)c2c(N)n(Cc3ccccc3)c(=O)[nH]c2=O)c(C(C)C)cc1Cl | 0.981% (inactive) | 
3 | Cc1nnc(SCc2ccc(C(=O)c3ccc(Cl)cc3)o2)n1-c1ccccc1 |  | 15.1 µM (active)
4 | O=C(CSc1nnc(Nc2ccccc2)s1)Nc1cccnc1Cl |  | 16.9 µM (active)
5 | COC(=O)c1ccc(-c2nc3cc(NC(C)=O)ccc3o2)cc1 | -6.59% (inactive) | 
6 | C=CCNC(=O)/C=C/c1ccc(C(C)C)cc1 |  | 19 µM (active)
7 | COc1ccc(NC(=O)CC2COc3ccccc3O2)c(OC)c1 (stereo not given) | -1.63% (inactive) | 
8 | Cc1ccccc1C(=O)NCc1nc(-c2ccc(Cl)cc2)no1 | -1.77% (inactive) | 
9 | COCC(=O)Nc1nnc(COc2ccccc2)s1 | -10.1% (inactive) | 
10 | NC(=O)NC(CC(=O)NNC(=O)c1ccccn1)c1ccc(Cl)cc1 (stereo not given) | -1.76% (inactive) | 
11 | Cc1nc(-c2ccc(NC(=O)c3cccs3)cc2)cs1 |  | 0.426 µM (active)
12 | CCN1CCN(Cc2c(O)ccc3oc(C)c(C(=O)Nc4ccc(C)cc4C)c23)CC1 | 5.5% (inactive) | 
13 | CCn1c2ccccc2c2nnc(N3CCN(c4cc(C)ccc4C)CC3)nc21 | -2.96% (inactive) | 
14 | Cc1nc(SCC(=O)N2CCN(c3ccccc3)CC2)[nH]c(=O)c1C | 1.39% (inactive) | 
15 | O=c1c(-c2cccc(Cl)c2)c[nH]n1-c1ccccc1 |  | 26.9 µM (active)
16 | COc1ccccc1C(=O)NNC(=O)c1ccc(NC(=O)c2ccccc2)cc1 | -14% (inactive) | 
17 | CN(C(=O)CCN1C(=O)/C(=C/c2ccccc2F)SC1=S)C1CCS(=O)(=O)C1 (stereo not given) |  | 26.9 µM (active)
18 | CCOc1ccc(/C=N/NC(=O)C(C)Sc2ccccn2)cc1OCC (stereo not given) | -1.41% (inactive) | 
19 | COc1ccc(NC(=O)c2ccc(OC)cc2)cc1 |  | 4.78 µM (active)
20 | Cc1ccc(CCNC(=O)c2ccc(CNS(=O)(=O)c3ccc(C)cc3)cc2)cc1 | -4.15% (inactive) | 
21 | COc1ccc(-c2onc(C)c2C)cc1S(=O)(=O)NCC1CCN(Cc2cccc(F)c2)CC1 | 3.47% (inactive) | 
22 | O=C(Nc1nnc(-c2ccccc2)o1)c1cc(-c2cccs2)nc2ccccc12 |  | 19 µM (active)

Row | Structure (SMILES) | activity change, negative = inhibition | Potency
23 | O=C(NCc1cccnc1)c1cn(-c2ccccc2)nc1-c1cccs1 |  | 6.01 µM (active)
24 | CCOC(=O)N1CCN(Cc2nc3cc(NC(C)=O)ccc3n2C)CC1 | 2.23% (inactive) | 
25 | COc1cccc(/C=C2\C=C(c3ccc(C)cc3)OC2=O)c1OC(C)=O |  | 15.1 µM (active)
26 | CN(C(=O)CCn1c(=S)oc2ccccc21)C1CCCCC1 | -8.28% (inactive) | 
27 | CCOC(=O)c1ccc(N2C(=O)c3n[nH]c(-c4ccco4)c3C2c2ccc(O)cc2)cc1 (stereo not given) | -11.5% (inactive) | 
28 | CC(=O)Nc1ccc(S(=O)(=O)NC(C)C(=O)OCCOc2ccc(F)cc2)cc1 (stereo not given) | -1.3% (inactive) | 
29 | Cc1oc2ccc(O)c(CN3CCOCC3)c2c1C(=O)Nc1cccc(Cl)c1C | -1.52% (inactive) | 
30 | Cc1ccc(Cl)cc1N(C)C(=O)Cn1nc(Cc2cccnc2)c2ccccc2c1=O | -1.43% (inactive) | 
31 | COc1ccc(CCNc2ncnc3onc(-c4ccc(Cl)cc4)c23)c(OC)c1 | 0.978% (inactive) | 
32 | O=S1(=O)C=C(SCCN2CCCC2)c2ccccc21 | -2.28% (inactive) | 
33 | COC(=O)c1oc2ccc(Br)cc2c1NC(C)=O | 1.34% (inactive) | 
34 | CCc1ccc(N(CC(=O)NCc2cccnc2)S(=O)(=O)c2ccccc2)cc1 |  | 0.135 µM (active)
35 | CC(=O)c1cc2c(cc1N)OCO2 | 3.19% (inactive) | 
36 | CNS(=O)(=O)c1cccc(C(=O)OCC(=O)N2c3ccccc3NC(=O)C2(C)C)c1 | 8.6% (inactive) | 
37 | O=C(CCn1c(=O)c2sccc2n(Cc2ccc(F)cc2)c1=O)NCc1ccc2c(c1)OCO2 | -1.27% (inactive) | 
38 | CCc1cc(C(=O)c2ccc(OC)cc2)c(NC(=O)CN2CCN(C)CC2)s1 | 2.35% (inactive) | 
39 | COC(=O)CN1C(=O)CSc2ccc(S(=O)(=O)Nc3cc(C)ccc3C)cc21 | -3.31% (inactive) | 
40 | Cc1cccc2c(=O)cc(CSc3ccccc3NC(=O)C(C)C)[nH]c12 | -4.14% (inactive) | 
41 | Cc1ccc2oc(C(=O)Nc3ccc(S(=O)(=O)N4CCCCCC4)cc3)cc(=O)c2c1 | -1.02% (inactive) | 
42 | O=C(CCCCCNC(=O)c1ccccc1)N/N=C/c1ccccc1 | 0.301% (inactive) | 
43 | O=C(CN1CCN(c2ccccn2)CC1)N1CCc2ccccc21 | 5.78% (inactive) | 
44 | CN1CCc2c(sc3c2c(NCc2ccco2)nc2nnnn23)C1 | 7.24% (inactive) | 

Row | Structure (SMILES) | activity change, negative = inhibition | Potency
45 | COC(=O)c1cc(Oc2ccc(S(=O)(=O)N3CCOCC3)cc2[N+](=O)[O-])cc(C(=O)OC)c1 | 6.19% (inactive) | 
46 | CCOC(=O)Cc1csc(NC(NC(=O)OCC)(C(F)(F)F)C(F)(F)F)n1 | 0.679% (inactive) | 
47 | COc1ccccc1C(=O)NCCC(=O)NC1=NCCS1 | 0.0399% (inactive) | 
48 | CCOC(=O)c1ccc(NC(=S)N2CCCC2)cc1 | -8.94% (inactive) | 
49 | O=C(C1CC(=O)N(C2CCCC2)C1)N1CCN(c2cccc(C(F)(F)F)c2)CC1 (stereo not given) | 3.15% (inactive) | 
50 | O=C(O)c1cccc(S(=O)(=O)N2CC=C(c3ccccc3)CC2)c1 | -6.25% (inactive) | 
51 | COc1ccc(CNC(=O)c2cc3c(-c4ccccc4F)nn(C)c3s2)c(OC)c1 | 2.08% (inactive) | 
52 | COc1ccc(S(=O)(=O)c2c(Nc3cccc(Cl)c3)sc(C(=O)c3ccccc3)c2N)cc1 | 0.0899% (inactive) | 
53 | Cc1ccc2cccc(NC(=O)c3cccc4ccccc34)c2n1 | -2.45% (inactive) | 
54 | CC(=O)c1cccc(NC(=O)c2cc(C)nn2-c2ccccc2)c1 | -9.7% (inactive) | 
55 | CCOC(=O)c1cc2c(=O)n3ccccc3nc2n(CC2CCCO2)c1=NC(=O)c1ccccc1F (stereo not given) | -1.04% (inactive) | 
56 | CCCc1nn2c(=O)cc(COC(=O)c3ccc(NC(=O)COc4ccc(F)cc4)cc3)nc2s1 | -4.99% (inactive) | 
57 | CC(C)n1ncc2c(C(=O)NCc3ccccc3CN(C)C)cc(C3CC3)nc21 | -2.31% (inactive) | 
58 | CCSc1ncc(Cl)c(C(=O)Nc2c(C(=O)c3ccccc3)oc3ccccc23)n1 | 0.97% (inactive) | 
59 | Cc1cc(C(=O)N/N=C/c2ccccn2)c2ccccc2n1 | -0.51% (inactive) | 
60 | COc1cccc(/C=C2\SC(=N)N(c3ccc(F)cc3)C2=O)c1 | 2.74% (inactive) | 
61 | CC(OC(=O)c1ccccc1N1C(=O)C2C3CCC(C3)C2C1=O)C(=O)c1ccccc1 (stereo not given) | 4.19% (inactive) | 
62 | Cc1nn(CC(=O)Nc2ccc(C#N)cc2)c(C)c1[N+](=O)[O-] | 1.77% (inactive) | 
63 | COc1ccccc1CSc1nc2ccccc2[nH]1 |  | 13.5 µM (active)
64 | COc1ccc(-c2cn3ccsc3n2)cc1 |  | 2.39 µM (active)
65 | CCc1nc2ccccc2c(C(=O)OC2CCCCC2=O)c1C (stereo not given) | -1.89% (inactive) | 
